# High-throughput results deposited in PubChem BioAssay by National Center for Advancing Translational Sciences (NCATS).
# Most compounds without a hit are left out; they make up all but 5.4% or so of the library.
# 15-hLO-2 inh – qHTS Assay for Inhibitors of 15-hLO-2 (15-human lipoxygenase 2); AID 881, 2007; Potency, µM (top dose mostly 57.1 µM), most hits filed as inhibitors; 110,000 tested, 0.56% active; purified 15hLO-2, xylenol orange hydroperoxide absorbance; also: nearly all actives have a fitted effect of over 60% in size
#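 Purified human 15hLO-2 (50 nM final) preincubated with compounds 15 min at room temperature in 25 mM Hepes pH 7.5, 0.01% Triton X-100, then 45 uM arachidonic acid added for 90 min; hydroperoxide detected via ferrous/xylenol orange, 573/405 nm absorbance ratio.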
# IMPase Li cell – qHTS Assay for Identifying the Cell-Membrane Permeable IMPase Inhibitors: Potentiation with Lithium; AID 1457, 2008; 210,000 tested, 0.35% active; Potency, µM (top dose mostly 59.4 µM), actives largely listed as inhibitors; CHO-M1 cells, IP1 TR-FRET (IP-One), carbachol + lithium;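 also: IP1 builds up when IMPase is blocked and the TR-FRET signal falls; nearly all actives have a fitted effect of over 50% in size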
#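 IP1 accumulation measured by competitive TR-FRET in lysed CHO-M1 cells after 30 min compound exposure at 37C, with a small lithium addition to potentiate weak responses. Hill-equation AC50 from ratio and donor-channel data.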
# PNC assembly inh – High Content Assay for Compounds that inhibit the Assembly of the Perinucleolar Compartment. PC3M PTB-GFP, PNC prevalence imaging, 16 h; stronger effect = lower value. activity change (PNC), negative = inhibition, % at 10 µM. 140,000 tested, 3.1% active. AID 2417, 2010;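 active = readout at or below -70, meaning at least 70% loss of cells showing the perinucleolar compartment, a nuclear body marking cancer cells; inconclusive = readout between -30 and a set limit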
#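 PC3M cells stably expressing PTB-GFP, 750–1000 cells/well, treated 16 h at 37 °C with compound (23 nl of library stock), in duplicate. After paraformaldehyde fixation and Hoechst stain, imaged at 20x; PNC prevalence scored by image analysis.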
# IMPase inh – qHTS Assay for Identifying the Cell-Membrane Permeable IMPase Inhibitors; 120,000 tested, under 10 active; inhibition (IP1 accumulation), % at 46.1 µM; CHO-M1 cells, IP1 accumulation, HTRF TR-FRET ratio; active = well fitted curve in the direction sought with a large enough effect in the signal ratio, not every such curve was filed as active; inconclusive = small, poorly fitted or top-dose-only effect, or a change in a side signal; inactive = no such curve, though single readings can be large or run the other way; the % refers to the signal ratio;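 also: cells stimulated with carbachol in lithium chloride buffer; higher means more IMPase inhibition seen as more IP1 and lower FRET ratio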
# Target sequence (P97697 whole entry, looked up): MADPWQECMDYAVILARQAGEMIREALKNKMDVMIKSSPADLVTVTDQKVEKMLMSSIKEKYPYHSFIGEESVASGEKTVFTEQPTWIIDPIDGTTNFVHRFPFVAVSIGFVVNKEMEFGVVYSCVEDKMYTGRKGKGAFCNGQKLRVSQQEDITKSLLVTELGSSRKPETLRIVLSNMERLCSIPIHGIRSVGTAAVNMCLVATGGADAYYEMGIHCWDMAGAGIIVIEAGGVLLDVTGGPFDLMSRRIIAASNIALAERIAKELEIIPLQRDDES
#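 The IP-One HTRF competitive assay in carbachol-stimulated CHO-M1 cells quantifies cellular IP1. Compounds spanned up to 46 uM final, and activity is expressed as AC50 from concentration-response fits of the ratio and donor data.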
# 12-hLO inh – qHTS Assay for Inhibitors of 12-hLO (12-human lipoxygenase); Polyunsaturated fatty acid lipoxygenase ALOX12 (Homo sapiens), P18054; purified 12-hLO, xylenol orange hydroperoxide absorbance; Potency, µM (doses to about 57.1 µM), usual class: inhibitors; 150,000 tested, 0.12% active; also: nearly all actives have a fitted effect of over 55% in size
#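 Xylenol orange chromogenic assay: hydroperoxide from 12hLO oxidises Fe(II), giving red-shifted Fe(III)-XO absorbance. Conditions: 150 nM enzyme, 40 uM arachidonic acid, 25 mM Hepes pH 7.0, 0.01% Triton X-100, 30 min, room temperature.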
# HPGD inh – qHTS Assay for Inhibitors of HPGD (15-Hydroxyprostaglandin Dehydrogenase); 15-hydroxyprostaglandin dehydrogenase [NAD(+)] (Homo sapiens), P15428; purified HPGD, NADH fluorescence kinetic, PGE2 substrate; Potency, µM, actives largely listed as inhibitors; 150,000 tested, 4.3% active; AID 894, 2007; active = well fitted inhibition curve with a large enough effect, not every such curve was filed as active; inconclusive = small, poorly fitted or top-dose-only effect, or another doubt; inactive = no such curve, though single readings can be large or run the other way
# Target sequence (P15428 whole entry, looked up): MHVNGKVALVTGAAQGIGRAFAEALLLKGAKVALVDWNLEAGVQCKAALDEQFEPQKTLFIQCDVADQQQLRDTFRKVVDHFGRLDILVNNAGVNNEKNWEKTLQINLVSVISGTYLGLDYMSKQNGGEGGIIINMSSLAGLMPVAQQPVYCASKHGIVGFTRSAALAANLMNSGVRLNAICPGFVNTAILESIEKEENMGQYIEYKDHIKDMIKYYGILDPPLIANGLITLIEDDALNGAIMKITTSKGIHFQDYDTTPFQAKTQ
#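 NADH formation kinetics: reaction with 30 uM PGE2 and 1 mM NAD+ (final), 20 nM enzyme, Tris-HCl pH 8 with Tween 20, after 15 min compound preincubation at room temperature. Fluorescence change, last versus first of five reads.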
# A number is an active result; - = inactive; ? = inconclusive; . = no result given; [ ] = dose if it differs, or a comment. Unless noted, calls follow the shape of the dose curve; as a rule, active = well fitted curve in the direction sought with a large enough effect; inconclusive = small, poorly fitted or top-dose-only effect, or another doubt; inactive = no such curve, though single readings can be large; an effect the other way counts as inactive or inconclusive.
SMILES,15-hLO-2 inh,IMPase Li cell,PNC assembly inh,IMPase inh,12-hLO inh,HPGD inh
COc1cc([C@H]2Oc3cc([C@H]4Oc5cc(O)cc(O)c5C(=O)[C@@H]4O)ccc3O[C@@H]2CO)ccc1O,-,-,.,.,-,-
O=C(CSc1nc2ccccc2s1)CSc1nc2ccccc2s1,-,-,-,-,-,-
CCOc1ncccc1C(=O)OCC(=O)c1ccc(Cl)s1,-,-,-,-,-,20µM
Cc1ccc(C(=O)O)cc1S(=O)(=O)N1CCCC1,-,-,-,-,-,-
Cc1n[nH]c(=O)nc1NCC1CCCO1 (stereo not given),-,-,-,-,-,28µM
O=c1c(-c2ccc(F)cc2)nc2cnc(N3CCOCC3)nc2n1Cc1ccc(F)cc1,-,-,.,.,.,.
C=CCn1c(SCn2nnc3ccccc3c2=O)nnc1-c1ccc(F)cc1,-,-,-,-,-,-
O=C(O)CNC(=O)c1ccc([N+](=O)[O-])cc1,-,-,.,.,-,-
O=C(c1ccccc1)N1CCN(S(=O)(=O)N2CCCCC2)CC1,-,-,?,-,-,-
CCCCC(=O)Nc1ccc(C(=O)N2CCCC(C(=O)OCC)C2)cc1 (stereo not given),-,-,-,-,-,14µM
Cc1ccc(NS(=O)(=O)c2ccc(C(=O)N3CCCN(C)CC3)cc2)cc1,-,-,-100,-,-,-
C=C1C(=O)[C@]23[C@H](O)[C@H]1CC[C@H]2[C@@]12COC3(O)[C@H](O)[C@@H]1C(C)(C)CC[C@@H]2O,-[0.0915 µM],-,.,.,-[0.00818 µM],?
CCOC(=O)C1=C(C)NC(C)=C(C(=O)OC)[C@H]1c1cccc(Cl)c1Cl,-,.,.,-,-,.
CC(C)OC(=O)CSc1nc2ccccc2s1,-,-,-,-,-,16µM
Cc1cc(Br)c(OCc2ccc(C(=O)N/N=C3\CC4CC=CC34)cc2)c(Br)c1 (stereo not given),.,-,-,.,-,13µM
O=C(OCC(=O)N1CCCCC1)c1cc(NS(=O)(=O)c2ccc(Cl)c([N+](=O)[O-])c2)ccc1O,.,-,-,-,-,8.91µM
Cc1[nH]c2ccccc2c1SCCNC(=O)c1ccc(Br)o1,.,-,?,-,-,14µM
COc1c(O)cc2c(=O)oc3c(OC)c(O)cc4c(=O)oc1c2c34,.,-,.,.,.,5.01µM
O=C(CSc1nnc(-c2ccc(Br)cc2)n1C1CCCCC1)N1CCCC1,.,-,-,-,-,-
O=C1CCCC2[C@@H]3CCC[N@+]4([O-])CCC[C@H](CN12)C34 (stereo not given in full),.,-,.,.,.,-
Cc1cc(Br)ccc1NC(=O)c1cn(C2CCCC2)c(=O)c2c1c1ccccc1n2C,.,.,.,-,.,.
O=[N+]([O-])c1ccc(-c2nnc(-c3ccccc3)c(NCCCO)n2)cc1,.,-,-85,.,-,-
O=C(Nc1ccc(O)c(C(=O)O)c1)c1ccc2c(c1)C(=O)N(CC1CCCO1)C2=O (stereo not given),-,-,-,-,-,-
Oc1cc2c(cc1O)[C@H]1c3ccc(O)c(O)c3OC[C@@]1(O)C2,?,-,.,-,-,12.6µM
OCCCNc1nc(-c2ccc(Cl)cc2)nnc1-c1ccc(Br)cc1,.,-,-,.,-,-
SMILES,15-hLO-2 inh,IMPase Li cell,PNC assembly inh,IMPase inh,12-hLO inh,HPGD inh
COc1ccc(Cl)cc1-n1c(N)c(C(N)=O)sc1=S,-,-,-,-,-,28µM
Cc1cc2cc3c(cc2nc1SCC(=O)O)CCC3,.,3.5µM,.,.,.,.
O=C(O)[C@@H]1[C@@H]2C[C@@H]3[C@@H](OC(=O)[C@@H]31)[C@H]2Br,-[11.4 µM],-,.,.,-[11.4 µM],-
COc1ccc(C(=O)OCC(=O)NCc2ccc3c(c2)OCO3)cc1[N+](=O)[O-],.,-,-106.6,-,-,-
Cc1cc2n(n1)SC(Nc1cc(Cl)ccc1Cl)N2 (stereo not given),.,-,-100.0,-,?,-
CN(C)c1ccc(C(C(=O)NC(C)(C)C)N(C(=O)c2csnn2)C2CC2)cc1 (stereo not given),-,-,-96,-,-,?
COc1ccc(C(C)=O)cc1CSc1nnc(C)s1,-,-,-,-,-,18µM
O=c1[nH]cnc2c1sc(=S)n2-c1ccccc1,-,-,?,-,-,14µM
Cc1ccc(NC(=O)C(C)Sc2nnc(-c3cccnc3)o2)cc1 (stereo not given),-,-,-,-,-,-
Cc1occc1C(=O)NN1C(=O)C2C3CCC(O3)C2C1=O (stereo not given),.,-,-102,.,-,-
COc1ccc2[nH]cc(CCNc3ncncc3-c3ccc(C(=O)N(C)C)cc3)c2c1,-,-,.,.,.,.
CC(=O)c1cnc2ncnn2c1C,.,-,-113.4,.,-,-
Cc1ccc(NC(=O)CN2C(=O)NC3(CCC(C)CC3)C2=O)c(Cl)c1 (stereo not given),-,-,-127,-,-,-
O=C(Cn1cnc2c(nnn2Cc2ccccc2)c1=O)NCc1ccco1,-,-,?,-,-,14µM
COc1cccc([C@@H]2Oc3ccc(Br)cc3C(=O)[C@H]2OC(=O)N[C@H]2CCCc3ccccc32)c1,.,-,.,.,.,-
CCOC(=O)c1c(NC(=O)CSc2n[nH]c(-c3ccco3)n2)sc(C)c1C,-,-,-,-,-,15.8µM
COc1ccc(NC(=O)CN(c2cccc(C)c2C)S(=O)(=O)c2ccccc2)cc1OC,.,.,.,-,.,.
CC(C)[C@@H](CC(=O)N[C@@H]1CCNC[C@H]1C(=O)N[C@H](CC(=O)N[C@@H](CCC(=O)O)CC(=O)O)Cc1c[nH]c2ccccc12)NC(=O)C[C@H](Cc1ccccc1)NC(=O)[C@@H]1CNCC[C@H]1N,.,-,.,.,-,-
Cc1ccc(S(=O)(=O)Nc2ccccc2/C=N/c2nc3ccccc3n2C(C)C)cc1,.,-,-92,-,-,-
COc1ccc(-c2nc3ccccc3n2Cc2ccccc2)cc1,-,-,?,?,-,?
CCOc1cc(C)c(C(C)C)cc1S(=O)(=O)NCc1ccccn1,-,-,-81.6,-,-,-
Cc1cc(=O)cc2oc3cc(N)c(-c4c(C)cc(O)cc4O)c(C)c3nc1-2,?,-,.,-,-,-
O=C(NCCc1c[nH]c2ccccc12)c1cc2sccc2n1Cc1ccccc1,-,-,-,-,-,-
CC1(C)CC(=O)C(C=NCCN2CCOCC2)=C(O)C1,-,-,-96,-,-,-
CC1CCC(C(=O)O)([C@H](Br)C(=O)O)CC1 (stereo not given in full),-[11.4 µM],-,.,.,-[11.4 µM],-
SMILES,15-hLO-2 inh,IMPase Li cell,PNC assembly inh,IMPase inh,12-hLO inh,HPGD inh
CCCOC(=S)NC(=O)c1sc2ccccc2c1Cl,?,?,?,-,-,20µM
COc1ccccc1-c1cc(NCc2cccc(C)c2)ncn1,-,-,.,.,.,.
Cc1cc([N+](=O)[O-])cnc1N1CCOCC1,.,-,-113.8,.,-,-
COc1ccc(Nc2nc(N)c3cc(OC)c(OC)cc3n2)cc1,.,.,.,-,.,.
Cc1cnc(NC(=O)CSc2nc3ccccc3c(=O)[nH]2)s1,.,-,-,-,-,15.8µM
O=C1CCCCC2CCCCN12 (stereo not given),-[0.0915 µM],-,.,.,-[0.00818 µM],-
